Compound activity from PubChem BioAssay.
Most compounds without a hit are left out; they make up all but 1.2% or so of the library.
GSH fluor = compound fluoresces at 488/530 nm on GSH beads; GSH beads flow cytometry, compound fluorescence 488/530 nm; active compounds read high; fluorescence (KMESF) at 10 µM; actives 0.25% (n = 190,000); in the data active = fluorescence above about 89;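 note: glutathione beads carrying GST-tagged Bcl family fusion proteins plus one bare bead set; values are compound well signal with DMSO vehicle wells as background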
Avidin fluor = compound fluoresces at 488/530 nm on avidin beads. compound fluorescence 488/530 nm, flow cytometry; active compounds read high. fluorescence (KMESF) at 10 µM. actives 0.38% (n = 220,000). AID 1775; in the data active = fluorescence above about 47
RGS7-Gao = regulators of human RGS7-Galphao interaction | P09471 | Multiplexed bead flow cytometry, RGS7-Galphao binding; actives lie on both sides | binding response (% of control), % at 10 µM | actives 0.35% (n = 220,000) | AID 1439; in the data active = binding response below about 49% or above about 150%; inconclusive = no clear call, values can overlap the other calls; inactive = in between;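 note: fluorescent Galphao held in activated GDP-AlF4 state binding bead-coupled RGS7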
Target sequence (P09471 whole entry, looked up): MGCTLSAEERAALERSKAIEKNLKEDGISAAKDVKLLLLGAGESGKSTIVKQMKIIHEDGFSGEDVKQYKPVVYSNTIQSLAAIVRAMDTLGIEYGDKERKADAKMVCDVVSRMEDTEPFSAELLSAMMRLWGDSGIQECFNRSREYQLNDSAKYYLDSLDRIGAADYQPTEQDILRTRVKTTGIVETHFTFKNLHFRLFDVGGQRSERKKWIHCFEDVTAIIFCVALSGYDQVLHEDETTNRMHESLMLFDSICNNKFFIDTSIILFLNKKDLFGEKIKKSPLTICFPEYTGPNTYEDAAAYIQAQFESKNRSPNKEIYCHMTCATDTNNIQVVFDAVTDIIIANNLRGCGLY
RGS8-Gao reg = modulates binding of RGS8 to human Galphao. multiplexed bead flow cytometry; actives lie on both sides. response (percent of control binding), % at 10 µM. actives 0.34% (n = 220,000); in the data active = response below about 60% or above about 140%; inactive = in between;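 note: Galphao activated as the GDP aluminium fluoride complex binding bead-coupled RGS8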
RGS16-Gao HTS = modulates binding between human RGS16 and Galphao; bead-based flow cytometry RGS16-Galphao binding, fluorescence; actives lie on both sides; AID 1441; O15492+P09471; binding response (% of control), % at 10 µM; actives 0.38% (n = 220,000);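 note: Galphao activated by GDP with aluminum fluoride before binding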
Target sequence (O15492 whole entry, looked up): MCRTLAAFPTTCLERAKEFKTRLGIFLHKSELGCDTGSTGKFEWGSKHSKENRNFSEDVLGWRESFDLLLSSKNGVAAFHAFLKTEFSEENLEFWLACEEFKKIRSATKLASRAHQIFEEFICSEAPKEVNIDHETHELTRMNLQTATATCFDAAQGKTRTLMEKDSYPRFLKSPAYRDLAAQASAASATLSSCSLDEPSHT
Target sequence (P09471 whole entry, looked up): as the sequence (P09471 whole entry, looked up) above
RGS4-Gao reg = human RGS4-Galphao interaction regulation. P09471. binding response (% of control), % at 10 µM. Multiplexed bead flow cytometry, RGS4-Galphao binding; actives lie on both sides. actives 0.33% (n = 220,000). AID 1415; in the data active = binding response below about 49% or above about 150%; inactive = in between;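 note: fluorescent Galphao activated with aluminum fluoride binding bead-coupled RGS4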
RGS4-Gao HTS = regulators of human RGS4-Galphao interaction; multiplexed bead flow cytometry, RGS–Galpha-o binding; shares compounds with RGS16-Gao HTS; RGS4–Galpha-o binding response, % at 10 µM; actives 99% (n = 1,600);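 note: fluorescently labeled Galpha-o bound to GDP with aluminium fluoride binding biotinylated RGS beads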
Avidin counter = interferes with biotinylated probe binding to avidin beads; shares compounds with RGS16-Gao HTS; streptavidin beads, fluorescein-biotin binding, flow cytometry; inhibition, % at 10 µM; 1,700 tested, under 10 active;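 active = inhibition above 50%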;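 note: median green fluorescence of gated singlet beads compared with DMSO control wells; 0% = DMSO wells and 100% = complete loss of bead fluorescence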
RGS8-Gao single = confirmation of regulators of human RGS8-Galphao interaction; shares compounds with RGS16-Gao HTS; bead-based flow cytometry RGS8-Galphao binding, fluorescence; actives lie on both sides; binding response (% of control), % at 10 µM; actives 3% (n = 1,700); AID 1836; in the data active = binding response below about 72% or above about 130%; inactive = in between;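 note: Galphao activated as GDP AlF4 complex before binding bead RGS8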
RGS7-Gao confirm = confirmation of regulators of human RGS7-Galphao interaction; actives 7.8% (n = 1,700); response (percent of control binding), % at 10 µM; shares compounds with RGS16-Gao HTS; bead-based flow cytometry RGS7-Galphao binding; actives lie on both sides; in the data active = response below about 75% or above about 130%; inactive = in between;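 note: fluorescent Galphao activated with GDP and aluminum fluoride binding bead-coupled RGS7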
RGS16-Gao single = confirmation of regulators of human RGS16-Galphao interaction | shares compounds with RGS16-Gao HTS | bead-based flow cytometry, RGS16-Galphao binding; actives lie on both sides | response (% of control binding), % at 10 µM | actives 4% (n = 1,700); in the data active = response below about 74% or above about 130%; inactive = in between;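 note: Galphao activated as the GDP aluminium fluoride complex binding bead-coupled RGS16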
RGS4-Gao single = RGS4-Galphao interaction regulation, single point confirmation | AID 1840 | binding response (% of control), % at 10 µM | RGS4-Galphao binding, multiplexed bead flow cytometry; actives lie on both sides | actives 4% (n = 1,700) | shares compounds with RGS16-Gao HTS; in the data active = binding response below about 74% or above about 130%; inactive = in between
RGS19-Gao single = confirmation of regulators of human RGS19-Galphao interaction; shares compounds with RGS16-Gao HTS; bead-based flow cytometry RGS19-Galphao binding; actives lie on both sides; response (percent of control binding), % at 10 µM; actives 5% (n = 1,700); AID 1841; in the data active = response below about 50% or above about 160%; inactive = in between;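 note: 100% = no compound control and 0% = blank background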
An asterisk follows results filed as active; i = inactive; ? = inconclusive; / = not tested or not shown; [ ] = another dose, or the depositor's remark. Unless noted, the rule behind the calls is not given here.

SMILES | GSH fluor | Avidin fluor | RGS7-Gao | RGS8-Gao reg | RGS16-Gao HTS | RGS4-Gao reg | RGS4-Gao HTS | Avidin counter | RGS8-Gao single | RGS7-Gao confirm | RGS16-Gao single | RGS4-Gao single | RGS19-Gao single
CC(C)COc1ncnc2c1sc1nc3c(cc12)COC(C)(C)C3 | / | 75* | ? | 129.6 | 206.3*[activator] | 223.6*[activator] | / | -1.3 | 101.6 | 99.7 | 101.1 | 100.3 | 91.6
COc1ccc(CNC(=O)CN(CC2CCCO2)C(=O)CNS(=O)(=O)c2ccccc2)cc1 (configuration not stated) | 4 | 171* | 208.6*[activator] | 85.8 | 121.7 | 128.6 | 128.6* | 1.6 | 102.2 | 99.8 | 100.3 | 101.2 | 85.6
CC(O)c1cccc(NC(=O)CCCc2ccccc2)c1 (configuration not stated) | 9 | 6 | 96.2 | 94.9 | 74.9 | 101.2 | / | / | / | / | / | / | /
CC(=O)Nc1nc(C)c(CCCOc2ccc([N+](=O)[O-])cc2)c(=O)[nH]1 | / | 47* | ? | 102.9 | 127.8 | 152.9*[activator] | / | 1.0 | 103.2 | 107.7 | 106.8 | 104.7 | 94.7
CCC(C)NC(=O)C1c2ccccc2C(=O)N1Cc1ccc(OC)cc1OC (configuration not stated) | 38 | 6 | 126.8 | 147.0*[activator] | 423.9 | 137.5 | 137.5* | 1.1 | 102.2 | 98.8 | 90.1 | 97.5 | 61.7
CN(C(=O)COC(=O)c1ccc([N+](=O)[O-])cc1N)c1ccccc1 | 27 | 9 | 104.5 | 102.6 | 101.6 | 101.0 | / | / | / | / | / | / | /
CSc1nnc(CSc2cc(C)nc(N(C)C)n2)o1 | 13 | 11 | 111 | 108 | 133 | 104 | / | / | / | / | / | / | /
CC(CNCC1CCCO1)COc1cccc2ccccc12 (configuration not stated) | 30 | 3 | 126.9 | 175.5*[activator] | i | 116.6 | 116.6* | 2.6 | 103.2 | 98.7 | 106.6 | 100.7 | 112.3
Cc1ccc(S(=O)(=O)Nc2ccc(NC(=O)c3cccnc3)cc2)cc1 | 8 | 9 | 101.2 | 100.8 | 104.0 | 100.2 | / | / | / | / | / | / | /
CCOC(=O)C(CSCc1ccccc1)NC(=O)OC(C)(C)C (configuration not stated) | 57 | 2 | 97.8 | 97.6 | -919.8* | 92.8 | 92.8* | / | / | / | / | / | /
CCCCOc1ccc(Cc2cnc(N)nc2N)cc1 | / | 6 | ? | 98.7 | 99.8 | 99.8 | / | / | / | / | / | / | /
C[C@@H]1CN(c2c(F)c(N)c3c(=O)c(C(=O)O)cn(C4CC4)c3c2F)C[C@H](C)N1 | 67 | 5 | 102.0 | 99.4 | 102.7 | 102.1 | / | / | / | / | / | / | /
COC(=O)/C(C#N)=C1/C=Cc2ccccc2N1 | 14 | 20 | 104.2 | 104.6 | 109.1 | 102.1 | / | / | / | / | / | / | /
Cc1nc2c(=O)oc3ccccc3c2n1-c1ccccc1 | 22 | 8 | 120.2 | 140.8*[activator] | 296.4 | 128.3 | 128.3* | / | / | / | / | / | /
Cc1ccc(Cl)c(OC(=O)c2nn(C(C)C)c(=O)c3ccccc23)c1 | 14 | 12 | 100.7 | 118.5 | 247.8*[activator] | 101.4 | 101.4* | 2.0 | 102.8 | 102.8 | 103.3 | 104.7 | 91.6
CCOc1ccc2c(c1)n(CO)c(=S)n2CO | 25 | 104* | 176.5*[activator] | 99.6 | 103.8 | 112.3 | 112.3* | 0.1 | 91.0 | 78.7 | 92.8 | 90.0 | 109.8
O=c1oc2ccccc2c(N2CCCCC2)c1[N+](=O)[O-] | 4 | 13 | 102.4 | 100.2 | 103.3 | 100.8 | / | / | / | / | / | / | /
O=[N+]([O-])c1cccc(-c2noc(-c3cccs3)n2)c1 | / | 6 | ? | 101.7 | 95.1 | 90.2 | / | / | / | / | / | / | /
COc1ccc(C2C(C(N)=O)=C(C)Nc3nc(-c4ccccc4OC)nn32)cc1OC (configuration not stated) | 15 | 25 | 95.2 | 99.7 | 99.3 | 92.6 | / | / | / | / | / | / | /
COc1ccc(/C=C/C(=O)N(C)c2ccccc2C(=O)O)cc1 | 12 | 9 | 99.5 | 99.9 | 103.9 | 98.3 | / | / | / | / | / | / | /
CNC(=O)COc1ccc(C=O)cc1OC | 4 | 7 | 85.6 | 71.8 | 11.2* | 91.1 | 91.1* | -0.6 | 100.9 | 97.8 | 99.6 | 100.1 | 97.5
Cc1ccc(N2CCN(CCc3nc4cc(NS(C)(=O)=O)ccc4n3C)CC2)cc1 | 64 | 9 | 120.3 | 147.1*[activator] | 278.2 | 120.0 | 120.0* | -0.2 | 105.5 | 100.8 | 109.1 | 103.5 | 98.2
COc1ccc(OCC(=O)Nc2ccccc2OC(F)F)cc1 | 56 | 8 | 102.3 | 102.6 | 99.2 | 102.3 | / | / | / | / | / | / | /
Cc1ccccc1-n1c(SCC(=O)NC(N)=O)nc2sc(-c3ccccc3)cc2c1=O | 4 | 8 | 78.9 | 65.3 | -3.3* | 80.8 | 80.8* | 0.9 | 102.5 | 102.9 | 106.3 | 104.0 | 104.2
Cc1scc(C(=O)NNC(=S)NCC2CCCO2)c1-c1ccccc1 (configuration not stated) | 12 | 1 | 99.7 | 71.1 | 22.5* | 97.9 | 97.9* | 1.9 | 92.2 | 89.2 | 89.7 | 90.5 | 98.8
SMILES | GSH fluor | Avidin fluor | RGS7-Gao | RGS8-Gao reg | RGS16-Gao HTS | RGS4-Gao reg | RGS4-Gao HTS | Avidin counter | RGS8-Gao single | RGS7-Gao confirm | RGS16-Gao single | RGS4-Gao single | RGS19-Gao single
O=C(NCc1cccnc1)c1ccc(COc2cccc3ccccc23)o1 | 18 | 3 | 46.8* | 56.4* | 41.4 | 49.2* | / | 1.5 | 102.3 | 94.6 | 101.3 | 99.6 | 91.0
O=C(c1cccc(F)c1)N1CCC(N2CCCCCC2)CC1 | 11 | 21 | 104.6 | 105.2 | 112.0 | 112.6 | / | / | / | / | / | / | /
COc1ccc(C)c2sc(NC(=O)C3=COCCO3)nc12 | 25 | 175* | 312.9*[activator] | 84.2 | 108.8 | 132.4 | 132.4* | / | / | / | / | / | /
O=C(c1cnccn1)N(Cc1cccs1)C1(C(=O)NC2CCCCC2)CCCCC1 | 18 | 12 | 108.1 | 135.4 | 245.6*[activator] | 114.9 | 114.9* | 1.6 | 97.8 | 66.7* | 90.8 | 76.0 | 79.0
CNS(=O)(=O)c1ccc(C)cc1 | 24 | 12 | 102.0 | 103.7 | 97.3 | 104.9 | / | / | / | / | / | / | /
O=C(Nc1ccccc1[N+](=O)[O-])C1(c2ccccc2)CCOCC1 | 23 | 202* | 333.5*[activator] | 97.4 | 110.3 | 141.1 | 141.1* | 2.0 | 97.8 | 91.3 | 95.0 | 96.1 | 89.3
